Experimental data taken from the supplement of paper PMC6555819.

Assays:
Assay in all cases: PBM binding z-score (relative to random genomic background probes); higher = stronger binding; sequences stand for … in GC…GCGATTGACAGCGTAGAATGAAGG
[1] = system: FXR:RXRa (NR concentration 270 nM, RXRa partner concentration 90 nM)
In short: (§1)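 Custom Agilent 4×180K protein-binding microarrays carried double-stranded probes, each with a 34-nt variable region. These regions held direct-repeat seeds, single-nucleotide variants, half-site ablations and random human genomic background sequences. Ligand-free nuclear receptor dimers were incubated on the arrays for 1 h, antibodies against each partner (one per run) detected binding, and scanned fluorescence was regression-normalized. Binding z-scores take the random background probes as reference.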

[2] = system: LXRa:RXRa (NR concentration 270 nM, RXRa partner concentration 90 nM)
In short: as §1

[3] = system: LXRa homodimer (NR concentration 270 nM)
In short: as §1

[4] = system: LXRb:RXRa (NR concentration 270 nM, RXRa partner concentration 90 nM)
In short: as §1

[5] = system: LXRb homodimer (NR concentration 270 nM)
In short: as §1

[6] = system: PPARa:RXRa (NR concentration 270 nM, RXRa partner concentration 90 nM)
In short: as §1

[7] = system: PPARg:RXRa (NR concentration 180 nM, RXRa partner concentration 90 nM)
In short: as §1

[8] = system: PPARg:RXRa 270nM:90nM, anti-RXR (NR concentration 270 nM, RXRa partner concentration 90 nM)
In short: as §1

[9] = system: PPARg:RXRa 30nM:10nM, anti-RXR (NR concentration 30 nM, RXRa partner concentration 10 nM)
In short: as §1

[10] = system: PPARg:RXRa 90nM:30nM, anti-RXR (NR concentration 90 nM, RXRa partner concentration 30 nM)
In short: as §1

[11] = system: PPARg:RXRa DBDmut IVT, anti-RXR (DBD mutation: RXRa K156A/R161A, NR concentration 270 nM, RXRa partner concentration 90 nM)
In short: as §1

[12] = system: PPARg:RXRa IVT, anti-PPARg (NR concentration 270 nM, RXRa partner concentration 90 nM)
In short: as §1

[13] = system: PPARg DBDmut:RXRa IVT, anti-PPARg (DBD mutation: PPARg1 K132A/R137A, NR concentration 270 nM, RXRa partner concentration 90 nM)
In short: as §1

[14] = system: PPARg DBDmut IVT, anti-PPARg (DBD mutation: PPARg1 K132A/R137A, NR concentration 270 nM)
In short: as §1

[15] = system: PPARg homodimer (NR concentration 180 nM)
In short: as §1

[16] = system: PXR:RXRa (NR concentration 270 nM, RXRa partner concentration 90 nM)
In short: as §1

[17] = system: PXR homodimer (NR concentration 270 nM)
In short: as §1

[18] = system: RARa:RXR (NR concentration 270 nM, RXRa partner concentration 90 nM)
In short: as §1

[19] = system: RARa homodimer (NR concentration 270 nM)
In short: as §1

[20] = system: RARb:RXRa (NR concentration 270 nM, RXRa partner concentration 90 nM)
In short: as §1

Sequence | PBM binding z-score [1] | PBM binding z-score [2] | PBM binding z-score [3] | PBM binding z-score [4] | PBM binding z-score [5] | PBM binding z-score [6] | PBM binding z-score [7] | PBM binding z-score [8] | PBM binding z-score [9] | PBM binding z-score [10] | PBM binding z-score [11] | PBM binding z-score [12] | PBM binding z-score [13] | PBM binding z-score [14] | PBM binding z-score [15] | PBM binding z-score [16] | PBM binding z-score [17] | PBM binding z-score [18] | PBM binding z-score [19] | PBM binding z-score [20]
CGTCCAAGGTCAAAGGTCAGTTAAGAGATGACGG | 8.43 | 6.95 | 4.02 | 6.65 | 2.51 | 7.44 | 10.5 | 8.31 | 7.4 | 9.07 | 3.55 | 5.71 | 1.21 | -0.205 | 3.01 | 6.49 | 1.86 | 8.28 | 1.38 | 6.2
GCTATTAGTAGAAAGGGCAACCGAATGATTCTCG | -0.219 | 0.182 | -0.00158 | 0.187 | -0.195 | 1.42 | 2.17 | 3.71 | 1.81 | 3.54 | 0.164 | 0.803 | 0.319 | 0.449 | 1.28 | 0.256 | -0.0739 | 0.703 | 1.09 | 1.96
CCTAGTTGGTCAAGGTCACACGCGCTATAGGTAC | 4.49 | 3.9 | 2.29 | 3.34 | 0.902 | 4.29 | 3.54 | 3.95 | 1.23 | 3.1 | 2.5 | 3.82 | 0.145 | 0.325 | 2.68 | 4.09 | 2.6 | 4.13 | 1.78 | 4.39
ACAGACAGGTGAATGAAGGTAACTCAGCTGGACG | 0.255 | -0.0154 | -0.43 | -0.273 | -0.569 | 0.447 | 0.97 | 0.258 | 0.0803 | 0.0876 | 0.834 | 1.06 | 0.562 | -0.518 | -0.217 | -0.156 | -0.221 | 0.42 | -0.316 | 0.743
AGAATGAGGTTACCAAAGATCAGGGCAACGCTTG | 2.12 | 6.55 | -0.189 | 3.11 | -0.372 | 3.61 | 3.06 | 3.12 | 1.15 | 2.34 | 3.79 | 3.77 | 0.564 | 0.291 | 0.848 | 1.81 | -0.116 | 2.47 | -0.187 | 2.43
ATCTCTAGGTAAAAGTTCAGTGAATCCCGAGGAT | 0.943 | 1.4 | 1.16 | 1.12 | 0.841 | 4.11 | 8.09 | 7.52 | 8.83 | 8.39 | 1.99 | 3.82 | 1.42 | 1.8 | 1.4 | 2.14 | 1.95 | 1.64 | 0.604 | 2.42
GCTATTAGTTGAAACGGCAACCGAATGATTCTCG | -0.263 | -0.34 | -0.23 | -0.237 | 0.111 | -0.33 | 0.341 | -0.00574 | 0.0955 | 0.0763 | 0.254 | -0.276 | -0.0416 | -0.0923 | 0.137 | -0.267 | 0.122 | -0.411 | -0.177 | -0.226
CAAACTAGATCACCGGAAGGTCAAAGTCCGCATG | 3.07 | 3.21 | 3.33 | 3.19 | 1.2 | 3.85 | 2.04 | 2.62 | 0.824 | 1.84 | 3.34 | 3.13 | 0.538 | 0.366 | 2.31 | 3.54 | 1.53 | 3.99 | 1.63 | 3.21
CGAACGATGGCATGAGTTGATAGCAAATGCCGAT | -0.377 | -0.686 | -0.408 | -0.556 | -0.839 | -0.496 | 0.77 | 0.203 | 0.0969 | -0.044 | -0.534 | -0.676 | -0.379 | -0.0268 | 0.126 | -0.184 | -0.0321 | -0.0116 | -0.0736 | -0.391
